Screening results from PubChem BioAssay.
Shown are actives, neighbours in structure and some others; about 2.8% of the full set was active somewhere.
HIF-2a inh: inhibitors of HIF-2a; 360,000 compounds, 0.72% hits; 786-0 RCC cells HIF-2a reporter, luciferase luminescence, overnight; inhibition, % at 18.8 µM;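 active = inhibition of the luminescence signal of 40% or more relative to plate controls, in a single-dose primary screen at 18.75 µM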
CF NFkB block: blocks PAF-induced NF-kB reporter in cystic fibrosis cells; KKLEB NF-kB-GFP reporter, GFP fluorescence overnight; 360,000 compounds, 0.86% hits; AID 588850; inhibition, % at 5 µM;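 active = at least 50% inhibition at 5 µM, scaled per plate between neutral and stimulator controls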;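 note: PAF is a Pseudomonas aeruginosa culture filtrate used as stimulus; plate controls were PAF-stimulated DMSO wells for no effect and unstimulated DMSO wells for full effect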
TRPM1 prom inh: inhibitors of MITF-driven TRPM1 promoter in melanoma cells; SK-MEL-5 TRPM1 promoter luciferase, 24 h; inhibition, % at 12.5 µM; 330,000 compounds, 0.83% hits; AID 488899;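 active = mean inhibition across replicates of 60% or more, whatever share of single replicates reaches that level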
KKLEB cytotox: reduces viability of KKLEB cystic fibrosis airway cells; AID 602141; 360,000 compounds, 0.36% hits; KKLEB CF airway cells viability, ATPlite luminescence, overnight; hits give low values; cells stimulated with P. aeruginosa culture filtrate; activity change (cytotoxicity), % at 5 µM;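 active = corrected activity change at or below -50% at 5 µM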
Peg3 promoter: inhibitors of Peg3 promoter. HeLa PEG-Prom luciferase reporter, luminescence, overnight. inhibition, % at 20 µM. 360,000 compounds, 1.7% hits. AID 588405;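 active = inhibition of at least 50% at 20 µM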
Shn3 inh set2: inhibitors of Schnurri-3 3'UTR reporter in osteoblasts. Clone20 osteoblast Shn3 3'UTR firefly luciferase, 24 h. inhibition, % at 12.5 µM. 360,000 compounds, 0.52% hits;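 active = mean inhibition of at least 75% with every replicate also reaching 75%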;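 note: 0% = median of neutral control wells and 100% = pilot-screen positive control compound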
Mdm2 MdmX conf: confirmation of inhibitors of human Mdm2/MdmX interaction, set 2; shares compounds with HIF-2a inh; SaOS-2 split-luciferase Mdm2/MdmX complementation, luminescence; inhibition, % at 8 µM; 740 compounds, 99% hits; AID 504601;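 active = mean inhibition of the luminescence signal across two replicates at or above 26 percent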
Target sequence (O15151 whole entry, looked up): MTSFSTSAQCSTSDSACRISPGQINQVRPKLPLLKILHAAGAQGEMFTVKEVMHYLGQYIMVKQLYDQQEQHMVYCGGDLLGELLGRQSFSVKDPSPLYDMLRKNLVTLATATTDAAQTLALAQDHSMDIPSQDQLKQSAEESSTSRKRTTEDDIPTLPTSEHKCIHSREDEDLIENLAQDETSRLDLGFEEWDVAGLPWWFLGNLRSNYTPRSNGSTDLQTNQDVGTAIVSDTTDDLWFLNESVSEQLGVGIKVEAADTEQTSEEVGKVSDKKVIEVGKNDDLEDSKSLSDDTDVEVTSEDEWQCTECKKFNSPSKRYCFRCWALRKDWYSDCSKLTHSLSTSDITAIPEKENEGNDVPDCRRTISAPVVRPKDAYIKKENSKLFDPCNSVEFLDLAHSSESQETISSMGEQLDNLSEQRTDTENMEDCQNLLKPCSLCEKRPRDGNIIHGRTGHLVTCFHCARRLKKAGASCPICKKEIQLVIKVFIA
Target sequence (Q00987 whole entry, looked up): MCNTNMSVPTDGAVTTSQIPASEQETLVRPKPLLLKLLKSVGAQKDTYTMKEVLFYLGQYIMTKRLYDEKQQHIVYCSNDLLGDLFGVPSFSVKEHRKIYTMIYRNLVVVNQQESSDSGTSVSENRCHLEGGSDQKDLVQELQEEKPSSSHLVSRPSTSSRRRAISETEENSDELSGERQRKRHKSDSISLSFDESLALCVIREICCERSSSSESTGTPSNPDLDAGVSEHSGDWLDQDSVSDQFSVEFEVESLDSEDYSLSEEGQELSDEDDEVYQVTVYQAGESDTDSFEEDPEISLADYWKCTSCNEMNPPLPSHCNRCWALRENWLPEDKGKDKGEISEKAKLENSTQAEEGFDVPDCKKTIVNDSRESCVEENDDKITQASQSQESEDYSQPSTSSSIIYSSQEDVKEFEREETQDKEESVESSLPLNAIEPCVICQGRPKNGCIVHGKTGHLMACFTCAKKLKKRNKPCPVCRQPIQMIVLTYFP
HIF-2a inh conf: HIF-2a inhibition, single concentration confirmation | shares compounds with HIF-2a inh | 786-0 RCC cells, HIF-2a luciferase reporter luminescence, overnight | inhibition, % at 18.8 µM | 1,800 compounds, 56% hits;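 active = mean inhibition across four replicates of at least 40 percent at the single tested concentration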
HIF-1a counter: inhibits HIF-1a reporter, a counter-screen for HIF-2a inhibitors; shares compounds with HIF-2a inh; 1,800 compounds, 72% hits; MiaPaCa-2 HIF-1a luciferase reporter, desferoxamine, overnight; inhibition, % at 18.8 µM;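 active = mean inhibition of the reporter signal across four replicates at the single tested dose of 50% or more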
Active calls of the source: *; ? = inconclusive; . = no result given.

SMILES | HIF-2a inh | CF NFkB block | TRPM1 prom inh | KKLEB cytotox | Peg3 promoter | Shn3 inh set2 | HIF-2a inh conf | HIF-1a counter | others
CC(CCc1ccccc1)NC(=O)C(Cc1ccccc1)NC(N)=O (stereo not drawn) | 14 | 2 | -4 | 1 | 12 | 2 | . | .
Cc1ccc(S(=O)(=O)/N=C(\Sc2ccccc2)c2ccccc2)cc1 | 43* | 1 | 45 | 3 | 56* | -3 | 56* | 49
CCCC[C@H](CN[C@@H](CNC)[C@H](C)CC)NCCC12CCC(CC1)C2 | -7 | -12 | 94* | -1 | 102* | ? | . | . | Mdm2 MdmX conf=103*
COc1ccc2c(c1)c1ccc3c(c1n2C)C(=O)C=CC3=O | 78* | -1 | 92* | -4 | 104* | 96* | . | . | Mdm2 MdmX conf=102*
CS(=O)(=O)N1CCN(c2ccc(NC(=O)c3ccc([N+](=O)[O-])o3)cc2)CC1 | 79* | 84* | 75* | -65* | 104* | 97* | 10 | 57*
COC(=O)COc1ccc(S(=O)(=O)N2CCN(c3ccccc3F)CC2)cc1 | 66* | -2 | 4 | 5 | 11 | -7 | 12 | -1
CCc1ccccc1NC(=O)CN(C)C(=O)Cn1cnc2ccc(Cl)cc2c1=O | 4 | -26 | -3 | 16 | 10 | 2 | . | .
COc1ccc(Br)cc1C(C[N+](=O)[O-])c1c(N)n(C)c(=O)n(C)c1=O (stereo not drawn) | 58* | -8 | 80* | -8 | 68* | 55 | 21 | 86*
CC(C)(C)C(=O)N1CCN(c2ccc(NC(=O)c3ccc([N+](=O)[O-])o3)cc2)CC1 | 88* | 56* | 81* | -4 | 97* | 93* | 10 | 81*
CCOC(=O)c1sc(NC(=O)c2cc(-c3ccccc3)nc3ccccc23)c(C#N)c1C | 3 | 38 | 23 | -28 | 29 | 78 | . | . | Mdm2 MdmX conf=98*
CCOC(=O)C1=C(C)N=C2SCCC(=O)N2C1c1sccc1C (stereo not drawn) | 2 | -4 | 6 | 4 | 14 | 4 | . | .
O=[N+]([O-])c1ccc(S(=O)(=O)CC(CN2CCCCC2)N2CCCCC2)cc1 (stereo not drawn) | 27 | 81* | 81* | -43 | 108* | 57 | . | . | Mdm2 MdmX conf=103*
Cc1ccc(C(=O)N/N=C/c2cccc(OC(=O)/C=C/c3ccco3)c2)cn1 | -29 | -5 | -28 | -1 | -81 | -48 | . | .
COc1cccc(NC(=O)N(C)C[C@H]2Oc3cc(C#Cc4ccncc4)ccc3S(=O)(=O)N([C@H](C)CO)C[C@H]2C)c1 | 43* | -2 | . | -16 | 17 | -16 | 19 | 38
Cn1cc([N+](=O)[O-])c(C(=O)Nc2nc(-c3ccc(Cl)cc3)cs2)n1 | 94* | 89* | 83* | -95* | 106* | 41 | 86* | 105*
COc1ccc(-c2cnc3c(NC=O)cc(-c4cccc(NS(C)(=O)=O)c4)cn23)cc1OC | 51* | 93* | . | -62* | 69* | 18 | 79* | -9
CCCC1=Nc2cc(C(=O)NCCCOC(C)C)ccc2Sc2ccccc21 | 25 | 20 | 36 | 1 | 16 | 34 | . | .
COc1ccc(C)cc1S(=O)(=O)N1CCCC(C(=O)N2CCN(c3ccccc3F)CC2)C1 (stereo not drawn) | 14 | 24 | -1 | -4 | 15 | 22 | . | .
Cc1ccc(Nc2nc(N)nc(COC(=O)c3ccc(Br)o3)n2)cc1 | -134 | 10 | -44 | -1 | -125 | -36 | . | .
CCN1C/C(=C/c2ccc(OC)c(O)c2)C(=O)/C(=C/c2ccc(OC)c(O)c2)C1 | 5 | -31 | 21 | -24 | -7 | -20 | . | . | Mdm2 MdmX conf=53*
O=C(CSc1ncnc2sccc12)Nc1ccccc1 | -60 | -20 | 0 | -2 | -24 | -5 | . | .
Cc1cc(N2CCCCC2)nc(NCc2ccccc2)n1 | 47* | 6 | 43 | -20 | 38 | 88* | 18 | 60*
CO/N=C(\Cn1ncc(N2CCCC2)c(Br)c1=O)c1ccc(Cl)cc1 | 21 | 2 | -2 | -5 | 17 | 6 | . | .
COc1ccc(NC(=O)/C(C#N)=C\c2ccc(Br)o2)cc1 | -146 | 1 | -74 | -5 | -114 | -22 | . | .
Cc1ccsc1C(C(=O)NC(C)(C)C)N(C(=O)c1csnn1)c1ccccc1 (stereo not drawn) | 17 | -7 | . | 14 | 6 | 14 | . | .
SMILES | HIF-2a inh | CF NFkB block | TRPM1 prom inh | KKLEB cytotox | Peg3 promoter | Shn3 inh set2 | HIF-2a inh conf | HIF-1a counter | others
Cc1[nH]c(=O)c(C(=O)/C=C/c2ccccc2F)c2c1CCCC2 | 90* | 91* | 84* | -38 | 110* | 6 | 92* | 100* | Mdm2 MdmX conf=103*
Cc1cc(C)cc(C(=O)NC(=S)Nc2ccc(-c3cc4ccccc4oc3=O)cc2)c1 | 82* | 57* | 59 | -57* | 19 | 55 | 76* | 0
CC(=O)Nc1ccc(CNc2nc3cc(-c4ccsc4)sc3c(=O)n2C)cc1 | -262 | -46 | . | 4 | -130 | -4 | . | .
CN(C)S(=O)(=O)c1cccc(NC(=O)CNc2cccc(S(=O)(=O)N3CCCCC3)c2)c1 | 15 | 13 | . | -21 | 12 | 54 | . | .
C[C@H](CO)N1C[C@H](C)[C@@H](CN(C)C(=O)Nc2ccccc2)Oc2ccc(NC(=O)CCC(F)(F)F)cc2C1=O | 0 | 2 | 2 | -16 | -4 | -17 | . | .
Cc1ccc(/C=C/C(=O)c2ccc([N+](=O)[O-])o2)cc1 | . | . | . | . | . | . | . | . | Mdm2 MdmX conf=103*
CCN(CC)CCCOc1ccc(Cl)c(Cl)c1 | 16 | 1 | 6 | 1 | 20 | 3 | . | .
CCN(c1ccccc1)S(=O)(=O)c1ccc(NC(=O)c2nc(S(C)(=O)=O)ncc2Cl)cc1 | 92* | 102* | 100* | -101* | 108* | 98* | . | . | Mdm2 MdmX conf=102*
Cc1c(Cl)cccc1NC(=S)N1CCN(C(=O)C2CCCO2)CC1 (stereo not drawn) | 20 | -3 | 3 | -4 | 9 | 3 | . | .
Cc1cc(SC#N)cc(C)c1NC(=O)CCl | 46* | 49 | 35 | -31 | 28 | -3 | 54* | 26
O=C(Cc1cccc2ccccc12)Nc1ccc(-c2cc3ccccc3oc2=O)cc1 | 53* | 22 | 49 | -13 | 13 | 39 | 68* | 52*
CCCn1nc([N+](=O)[O-])c(C(C#N)c2nc3ccccc3s2)c(Cl)c1=O (stereo not drawn) | 52* | 30 | 38 | -55* | 47 | 0 | . | . | Mdm2 MdmX conf=100*
CSc1ccccc1C(=O)NC1CCSc2ccccc21 (stereo not drawn) | -5 | -2 | -15 | -8 | 1 | 8 | . | .
CC(C)NC(=O)c1c(O)c2ccccc2[nH]c1=O | -101 | 0 | -10 | 4 | -30 | -25 | . | . | Mdm2 MdmX conf=92*
O=C(OCC(=O)N1CCOCC1)c1cc(F)c(F)cc1Cl | 1 | -4 | -9 | -4 | 11 | 7 | . | .
CCOC(=O)c1ccc(NC(=O)Cn2ncc(Cl)c(Cl)c2=O)cc1 | 89* | 89* | 103* | -95* | 104* | 98* | 98* | 105* | Mdm2 MdmX conf=103*
CCCN(CCC)S(=O)(=O)c1ccc(N2CCCC2=O)c([N+](=O)[O-])c1 | 20 | 7 | 1 | -3 | 17 | -7 | . | .
